# In the library only some 4.6% were active in any assay of this set; here they are far more common.
# Vaccinia Venus – vaccinia inhibition (Venus reporter). Vaccinia virus Venus reporter expression, fluorescence. Potency, µM (highest dose often 36.5 µM), for inactives: at the highest dose activity change, negative = inhibition, most hits filed as inhibitors. 330,000 tested, 0.46% active; calls by dose curve; tested in A549 cells; also: nearly all actives have a fitted effect of over 30% in size
# VACV mCherry inh – vaccinia inhibition (mCherry reporter) | Vaccinia virus mCherry reporter infection, fluorescence | Potency, µM (series often up to 36.5 µM), inactives show top-dose activity change, negative = inhibition, actives largely listed as inhibitors | 310,000 tested, 0.63% active; calls by dose curve; tested in A549 cells; also: nearly all actives have a fitted effect of over 35% in size
# HCV inh – inhibitors of hepatitis C virus infection; Potency, µM (doses to about 41.8 µM), for the others: top-dose activity change, negative = inhibition, most hits filed as inhibitors; 340,000 tested, 3.4% active; Huh7.5.1 HCVcc-Cre infection, luciferase reporter, 44 h; AID 651820; active = well fitted inhibition curve with a large enough effect; inconclusive = small, poorly fitted or top-dose-only effect, or another doubt; inactive = no such curve, though single readings can be large or run the other way
#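 Whole-lifecycle infectious HCVcc-Cre system; cells 1,000/well, compound then virus (~0.5 moi) added 4 h after plating, 44 h culture. Luciferase read 15 sec following 15 min substrate incubation, room temp.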
# Marburg entry inh – inhibitors of Marburg virus binding or cell entry; 300,000 tested, 1.8% active; Potency, µM (doses to about 37.8 µM), for the others: at the top dose activity change, negative = inhibition, actives largely listed as inhibitors; Marburg virus pseudotyped entry inhibition, cell reporter; calls by dose curve; tested in HEK293 cells
# LASV entry inh – blocks Lassa virus binding to or entry into cells; Lassa virus pseudotype entry inhibition, cell reporter; Potency, µM (series often up to 37.9 µM), for inactives: top-dose activity change, negative = inhibition, actives largely listed as inhibitors; 300,000 tested, 1.2% active; calls by dose curve; tested in HEK293 cells; also: nearly all actives have a fitted effect of over 50% in size
# Active calls of the source: *; i = inactive; ? = inconclusive; . = no result shown; ! = repeats disagree; [ ] = dose if it differs, or a comment. % is scaled to controls: 0 for no effect and ±100 for the full control effect; potency is read from the fitted curve at half-maximal effect.
SMILES,Vaccinia Venus,VACV mCherry inh,HCV inh,Marburg entry inh,LASV entry inh
COc1cc(OC)c(OC)cc1/C=C/c1ccc2ccccc2[n+]1C,27%,-14%,.,.,.
CCS(=O)(=O)c1ncc(Cl)c(C(=O)Nc2ccc(S(=O)(=O)N(C)c3ccccc3)cc2)n1,14µM*!,-28%,?,11µM*,?
CCC1CN(CC(=O)NCc2n[nH]c3c2CCCCC3)Cc2cc(OC)ccc2O1 (stereo not drawn),-9%,-9%,.,.,.
O=C(COC(=O)Cc1ccc(-c2ccccc2)cc1)NCc1ccccc1,.,.,1%,3%,-9%
N[C@@H](CCS(=O)O)C(=O)O,-7%,-8%,.,.,.
O=C(Cn1cc(COc2ccc([N+](=O)[O-])cc2)nn1)c1ccc(O)cc1,.,.,.,.,5%[46.1 µM]
O=C(Nc1ccc(OC(F)(F)F)cc1)Nc1cccc([N+](=O)[O-])c1,10µM*,10µM*,?,?,?
Cc1cccc(CSC(Nc2ccc(F)cc2)=C(C#N)C#N)c1,?,?,11µM*,2.9µM*,?
c1ccc(OCCCCN2CCCCC2)cc1,-22%,0%,-23%,19%,?
CCOc1ccc(CCNC(=O)c2ccc3c(c2)N(Cc2ccc(F)cc2)CCS3)cc1,-22%,-26%,.,0%[46.1 µM],-2%[46.1 µM]
Cc1ccc2nccc(/C=C/c3ccc(N(C)C)cc3)c2c1,14%,-24%,.,.,.
Cc1cc(Br)ccc1NC(=O)CNC(=O)Cn1ncc(Cl)c(Cl)c1=O,-8%,-4%,2.2µM*,-26%[46.1 µM],.
CNCCCC1Sc2ccccc2Oc2ccccc21 (stereo not drawn),-30%,?,?,?,?
COC(=O)c1c(NC(=O)c2ccco2)sc2c1CCC2,-8%,.,?,3%,9%
COc1ccc(Nc2nc(-c3sc(C)nc3C)cs2)cc1,.,.,8.9µM*,.,.
COc1ccc(CCn2c(C)cc3c(c2=O)[C@H](c2ccc4c(c2)OCO4)C(C#N)=C(N)O3)cc1OC,.,.,.,-28%,.
COc1ccc(CCNC(=O)c2ccc(CNc3nc(=S)[nH]c4ccccc34)cc2)cc1OC,-26%,-24%,10µM*,4%[46.1 µM],.
CCN(C(=O)c1cc2c(C)nc3ccccc3c2o1)c1cc(Cl)ccc1OC,-17%,14%,10µM*,13µM*,?
Cc1ncc2c(c1CNC(=O)c1ccccc1F)CCN(C(=O)c1ccccc1-n1cccn1)C2,-3%,-13%,.,.,.
COC(=O)[C@H](c1ccccc1)N1CCCCCC1,.,.,.,10%[46.1 µM],.
Cc1ccc2nc3sc(C(=O)N4CCOCC4)c(N)c3cc2c1,-12%,?,28%,0.41µM*,?
CCCCCN(C(=O)CN1CCC(Cc2ccccc2)CC1)c1c(N)n(CCCC)c(=O)[nH]c1=O,-16%,-16%,?,10µM*,?
COc1ccc(/C=C/CN2CCCC(CO)(Cc3cccc(Cl)c3)C2)cc1 (stereo not drawn),?,-25%,-8%,6.3µM*,10µM*
O=C1CCNc2ccc(-c3ccccc3)cc21,-5%,-23%,?,2%,2%
CN(C)c1ccc(C=c2c3cc(O)ccc3n3c2cc(-c2ccccc2)[n+]3C)cc1,132%,107%,?,?,?
SMILES,Vaccinia Venus,VACV mCherry inh,HCV inh,Marburg entry inh,LASV entry inh
CN(c1cccc(Cl)c1)S(=O)(=O)c1cccc(C(=O)Nc2nc3ccccc3[nH]2)c1,11µM*,?,?,22µM*,?
CCOC(=O)NN=C1C[C@@H](O)[C@@H](O)[C@@H]2[C@H]3C(=O)N(C4CCCCC4)C(=O)[C@@H]3CC[C@@H]12,.,.,.,-25%[14.2 µM],13%[14.3 µM]
O=C(Cc1cccc2ccccc12)Nc1ccccc1C(=O)O,.,.,2%,15µM*,?
CCc1nc2cc(C(=O)NC3CCS(=O)(=O)C3)cc(NC(=O)c3ccccc3OC)c2n1C (stereo not drawn),-9%,i,.,.,.
O=C(NC(=S)Nc1ccccc1N1CCCC1)c1ccc(F)cc1,15%,-8%,?,-27%,-25%
COCc1[nH]nc2c1[C@@H](c1cccc(OC)c1)C(C#N)=C(N)O2,.,.,.,-3%,.
Cc1cc2c(cc(C(=O)OC(C(=O)NC3CCCCC3)C(C)C)n2C)o1 (stereo not drawn),.,.,16µM*,.,.
Cc1ccc(C(=O)NC(C)c2ccc(F)cc2)cc1 (stereo not drawn),-9%,i,-4%,-12%,-19%
COc1ccc(-n2c(SCC(=O)Nc3ccc(C(N)=O)cc3)nc3c([nH]c4ccccc43)c2=O)cc1OC,.,.,11µM*,.,.
CCN(CC(=O)NCc1ccc(F)cc1)C(=O)c1oc2ccccc2c1C,4%,-7%,-11%,8.9µM*,?
CCN(CC)CCN1C(=O)C(=O)/C(=C(/O)c2c(C)[nH]c(C(=O)OC)c2C)[C@@H]1c1ccc(OC)cc1,.,.,.,22%,.
COc1ccc(OCc2ccc(C(=O)NN)cc2)cc1,.,.,-13%,-2%,5%
Cc1nc2c(ccc3nc(NC(=O)C(c4ccccc4)c4ccccc4)sc32)s1,?,?,10µM*,-6%,7%
COc1ccc(N2CCN(CCCNS(=O)(=O)c3c(C)noc3/C=C/N(C)C)CC2)cc1,.,.,7.9µM*,-8%,.
O=C(Nc1ccccc1C(=O)NCc1ccco1)Nc1cccc2ccccc12,?,-14%,11µM*,.,.
Cc1ccc(C(=O)Nc2ccc3nc(C)sc3c2)s1,-12%,.,-25%,-8%,?
Cc1cc(Nc2cccc(C(F)(F)F)c2)nc2ccc(NC(=O)c3cccnc3)cc12,11µM*,10µM*,.,.,?
O=C(O)CCNc1nc(-c2ccccc2)nc2ccccc12,-1%,.,?,?,15%
COc1ccc(C(=O)/C=C/c2cn(CC(O)CN3CCN(C)CC3)c3ccccc23)cc1OC (stereo not drawn),?,?,-75%,?,-25%
CCOC(=O)c1cc(-c2ccc(OC)cc2)n(CCC(=O)NCCc2ccc(OCC)c(OCC)c2)c1C,-26%,?,.,.,-27%[46.1 µM]
COc1ccc(-c2cc(-c3ccccc3)[n+](C)c(-c3ccccc3)c2)cc1,-11%,i,?,6.3µM*,?
O=C(Nc1cc(C(=O)NC2CCOCC2)c2c(c1)ncn2C1CCCC1)c1ccccc1,-9%,-15%,.,.,.
CN(C)c1ccc(/C=C/c2c3c(nc4ccccc24)CCCC3)cc1,-9%,i,.,.,.
Cc1ccc(-c2nc(CNC(=O)Nc3ccccc3)c(C)o2)cc1,-25%,-27%,.,.,-20%[46.1 µM]
CCOC(=O)C1CCN(C(=O)c2ccc3nc(-c4ccc(OC)cc4)c(-c4ccc(OC)cc4)nc3c2)CC1,.,.,25µM*,.,.
SMILES,Vaccinia Venus,VACV mCherry inh,HCV inh,Marburg entry inh,LASV entry inh
NC(=S)N/N=C/c1ccccc1OCc1cccc(Cl)c1,2µM*,1.8µM*,11µM*,?,-27%
CC(=O)Nc1ccc2nc(-c3ccccc3)cn2c1,-10%,-11%,-1%,?,?
O=C(Nc1cccnc1)C1(F)C(F)(F)C(F)(F)C(F)(F)C(F)(F)C1(F)F,-25%,.,3.2µM*,?,2%
CCOC(=O)N1C/C(=C\c2ccccc2)C(=O)/C(=C/c2ccccc2)C1,?,?,8%,.,.
CCCC(=O)N/C(N)=N/c1nc(C)c2cc(C)ccc2n1,?,2.2µM*,6.3µM*,-18%[46.1 µM],?
COc1ccc(Cl)cc1Nc1cc(C)nc2ccccc12,.,.,11µM*,.,.

# From PubChem
